Laboratory results as given in article PMC6212790, “How bacterial xenogeneic silencer rok distinguishes foreign from self DNA in its resident genome”.
In all, about 33,000 sequences were measured (“e-score”: median about -0.037, highest 2% from about 0.34 on). What follows is part of a selection rich in the highest values, with near analogues and random picks from the rest.

target: T1, GST-Rok (full length) (Bacillus subtilis subsp. subtilis str. …, UniProt O34857 1-191); experiment: protein binding microarray; Rok is a gene silencer of Bacillus subtilis; high values mean tight binding; conditions: protein: recombinant; tags: GST (pTH5325, pDEST15-Magic modified); dsDNA, one strand shown
T1 sequence: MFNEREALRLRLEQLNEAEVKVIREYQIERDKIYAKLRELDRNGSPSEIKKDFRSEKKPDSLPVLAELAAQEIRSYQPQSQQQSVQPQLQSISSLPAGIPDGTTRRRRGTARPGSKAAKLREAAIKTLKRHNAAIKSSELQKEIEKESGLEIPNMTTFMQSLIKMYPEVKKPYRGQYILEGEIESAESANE
Outline: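 Every oligonucleotide joins a 25-mer constant primer to a 35-mer variable part drawn from a de Bruijn sequence of order 10, so each non-palindromic 8-mer appears at least 32 times and each palindromic 8-mer 16 times. The preference for every 8-mer is reported as a unitless, rank-based enrichment score (E-score). This score spans 0.5 for the most favored 8-mer to −0.5 for the most disfavored.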

Sequence	binding signal [E-score]
GTACGGCA	-0.048
CAACTATC	0.192
AACATACA	0.355
ATATATAG	0.416
ACATTCTC	0.0677
ATATGTTA	0.395
ATGATATA	0.389
ATCAGCAA	-0.0224
ATATTGTA	0.375
ATTTATAC	0.356
CACAAATG	-0.0865
GGAATATA	0.366
CATGCGGC	-0.125
GAATCTAC	0.425
GCAGCTTA	-0.093
AGACGCAA	-0.089
GCAGAACC	-0.0431
AATATAAA	0.266
GCATATTA	0.242
GATTTCTA	0.3
ACTTGTAC	0.345
CCATGCTA	0.073
CAGTAGAG	0.142
AGAGCTGC	-0.0428
CTGATATA	0.204

Sequence	binding signal [E-score]
ACTATAAG	0.268
ATAATTTG	0.284
ATCTACTG	0.382
AAGCAAGG	-0.19
GAAGTATA	0.169
ACAACGAC	0.0795
CACAACCG	0.019
CATATAGG	0.175
GATATAGC	0.0453
CAATATTC	0.21
ATACTGTA	0.34
CCTTAATC	-0.174
CTTCACAA	0.035
GGAGGTGA	-0.124
ACGTAGAT	0.222
ACTATAAA	0.341
AATCTAGT	0.377
CCCTCGTA	-0.134
ATATGTAG	0.391
AGTACTCA	0.0122
GAACAACA	-0.0557
CGTGACAA	-0.11
ACATGTAC	0.358
AGTTACTC	0.188
CTGTAGTA	0.243

Sequence	binding signal [E-score]
AGACTATA	0.286
AAATTTAC	0.336
ATATACAA	0.389
ATGATATG	0.172
CCTAGATA	0.101
ACGGAAAC	-0.0398
AGTAACTC	0.0592
ACTCACTA	0.177
CAATTATG	0.175
CTAAATTA	0.252
AATGTAGC	0.221
GGGCAGCA	-0.184
TGATGCAA	-0.0283
ATAGATAC	0.331
TAGGCTAA	-0.112
GGTATTTA	0.356
ATACTATG	0.271
GGTTGTAC	0.114
GTTTAACA	0.108
CCAAGTGG	-0.0692
TAAACTAA	0.288
CGTACTTA	0.264
ATTAGAAA	0.233
AACCGGTA	0.274
AATAAATC	0.233

Sequence	binding signal [E-score]
AAATGATA	0.37
GCTAGTAC	0.181
AGCAAACC	0.0585
GTAAGAAA	0.327
AATACAGA	0.0991
AGATAGAC	0.108
AAACTAAT	0.332
GGATATAC	0.317
CTATATCC	0.0894
CATTAGGC	-0.146
AGCTACCG	0.309
ATTTTTAC	0.335
TTGGTAAA	0.217
AGCTATCA	0.336
GCATGTCA	-0.0408
AATCTATC	0.377
AACAACTA	0.292
ATTAACTG	0.14
CTATAGAG	0.0607
CATTGAAA	-0.0384
GTCAGTAA	0.00175
AGTTTCTA	0.402
GATAGCTA	0.35
AGCATTAT	0.255
TACATACA	0.341

Sequence	binding signal [E-score]
ATAGATTA	0.301
CTAGATAG	0.346
AGAATGTA	0.201
CATAGGCA	0.0952
CGCCCTAC	-0.152
ATAGCCTC	-0.165
GACGACGC	0.0038
CTACATTA	0.355
CCAAACTC	-0.0373
AGTTTGTA	0.391
AGGATTTA	0.0716
AATACTCA	0.174
ATCTACAA	0.276
AATATAAC	0.193
ACCTTGGA	-0.145
CAATAGTC	0.101
ACTAGATC	0.327
TGGTAGAA	0.468
CAAACGAA	0.108
AAGCCAGC	-0.00201
TATGGGCA	-0.0796
GGGTAGAC	-0.127
CGTACTGC	0.0418
CGCGGTAA	0.147
TATCTACA	0.348

Sequence	binding signal [E-score]
AGATTCGG	0.0606
TATATCGA	0.304
GAGATATC	0.181
AGATACTA	0.348
AATATAGT	0.359
AAACTATG	0.195
CGGCGGCA	-0.198
ACAAGTCG	-0.122
TCCGTAGA	0.118
GTATATCA	0.208
CTACATGA	0.347
AAGTATAG	0.127
CTATAAGA	0.244
CCACTGTC	-0.188
ATCTGGTC	-0.135
AACTACAT	0.419
AGTAAATG	0.19
GAACTAGC	0.176
AACGCCTA	-0.101
TAAATACA	0.333
GCTGTAGA	0.0153
CTAATCTC	0.0718
ATAATAAT	0.372
ACAACTAT	0.33
ACAGGAGT	0.0409

Sequence	binding signal [E-score]
AATAGGAG	0.0707
TGTAGACA	0.159
CGAAGAAA	0.195
ATAAATAT	0.339
GTACTATA	0.444
GAATAGTA	0.285
AACTTATA	0.403
CGTCGCGC	0.0557
CAAACCTA	0.145
ACATATTC	0.27
ACATAACT	0.347
GTTCTACA	0.265
AGGAAGTA	0.0966
AGGCAAGC	-0.186
GCACTTAC	-0.0436
ACTAATAG	0.227
CGGAGCCG	-0.191
CAACCGGC	-0.0977
CTATTGTA	0.381
AGCGCTAT	-0.0624
GCTGTGAC	-0.0172
CAGTATAA	0.312
CTAATGAA	0.0765
CAATCTAA	0.172
CAATAATC	0.0735

Sequence	binding signal [E-score]
TAATATCA	0.338
GTACTTAA	0.275
AATAAATG	0.295
AAAATGTA	0.287
AGCGAGCA	-0.18
GATGGAGA	-0.0862
ACTAAATA	0.3
TACTTATA	0.321
AATACTCT	0.11
ACTATTAT	0.386
ACTAGTTC	0.329
GATCTAAC	0.12
GAAACTAC	0.469
ACACTACT	0.236
AACTATAA	0.326
AGGTAGAA	0.419
ACTAGACG	-0.0512
ATTGATCA	0.101
GATCTGAA	-0.0373
AGTTTGAC	-0.0534
ATGTAGAC	0.257
AATACCTA	0.267
ATAAATTA	0.347
AAACATCT	0.0882
AAGTAGTA	0.332

Sequence	binding signal [E-score]
GCTAGCTA	0.156
GTTAATAA	0.303
CGATCTAC	0.371
CATGGAGA	0.0828
AAGGTAGA	0.288
GGTATAAC	0.313
CTAGTGTC	0.0749
ATATAAAT	0.422
CAAGTCAA	0.171
AACGGTCT	-0.0396
ACGGTAGT	0.373
AAGCTTGT	0.0413
CACGCTTA	-0.0251
ATTGCCGG	-0.0899
CAGGACGG	-0.164
AGAATTCA	0.0872
GATAGAAC	0.278
GGAAACAA	0.207
GAATTGTA	0.254
AGATATTA	0.404
GTCTACTA	0.261
CTAATATC	0.255
ACGTCAAG	0.0301
AAATATTG	0.295
ACATATTG	0.148

Sequence	binding signal [E-score]
ACTATATG	0.267
AGGTTACG	-0.0671
ACAAACTG	0.127
AGATTAAT	0.346
ATTTCTAA	0.303
AATGTAGT	0.363
ATGCAAAA	0.086
ATTGGCTC	-0.0706
ATAACTTG	0.289
ATAATATA	0.453
ATCAGAGC	-0.105
ATATTTTA	0.412
AAACTAGA	0.355
AGGTAGAG	0.122
ATTCGAAT	0.342
ACGAGCTA	-0.107
CCTGAGCA	-0.194
CAGTTACA	0.24
AAAATTTA	0.293
ATAGTCTC	0.0365
CTTACCTC	0.143
GGTATAGA	0.222
AAGTGACG	0.0469
AAGGAGTC	-0.107
AATAACCT	0.0317

Sequence	binding signal [E-score]
CGAGTAGA	0.0915
CCTACTTC	0.211
GCGTACTA	0.082
AACTATTC	0.315
CTATCTAA	0.264
TCAACGAA	0.0593
CACAAATA	0.35
GGGTAAAA	0.184
CTTATTAC	0.299
AAATCCAT	0.193
GATCTACA	0.369
ACTAGGCG	-0.156
CCGGCTGA	-0.0957
GTAGACAA	-0.0127
ATGAATTG	0.0516
CAACTACG	0.12
AGTTACTA	0.345
AAATACGA	0.118
ATTACTAA	0.357
ACTAGACA	0.054
AATGACAA	0.16
CCTACCTC	0.0499
GACAGAAC	-0.0014
AGAAACAA	0.253
GAAGAGTA	0.266

Sequence	binding signal [E-score]
CCACTAGC	-0.055
GCTAGTGA	0.0873
ACTATCAC	0.34
ATAATAAA	0.297
AGAACTAA	0.254
CTAATGTA	0.184
CATTTCGA	-0.0105
CAATGTAC	0.263
ATATAAAC	0.262
GTTAACTA	0.359
TCATTCAA	-0.111
GTGATTCA	-0.0295
TAAATTCA	0.217
ACATAGAT	0.346
GTTATTTA	0.197
AGTTGTGC	0.157
GTAGATAC	0.359
AACTTCTT	-0.00379
CAACTTAC	0.216
ACTCTACT	0.27
TGATTCAA	-0.164
GGTCGCAA	0.0661
TAAACCTA	0.181
AAATATCT	0.355
AATGTTGT	0.154

Sequence	binding signal [E-score]
ACAGATAT	0.153
CATTCTAG	0.259
AGCCGGAT	-0.184
TATACACA	0.2
GTTAAGTA	0.191
GATAGTCA	0.0302
GACTACAA	0.12
AATATTCC	0.131
ACGAACTG	0.0336
GCCATCTA	0.0099
CAATTTAC	0.288
GAAACTAA	0.244
AAGTCTGA	-0.121
GTAATTAA	0.181
AAAATACT	0.416
GTTATTGA	0.0636
CTATACAA	0.296
CTATCTAC	0.433
ACTAGTTG	0.313
ATACCTAG	0.31
ATCCTAAG	-0.0403
ATATATGA	0.287
CGAAAGGC	-0.183
TAATATAA	0.236
ATTTAGTA	0.363

Sequence	binding signal [E-score]
AACTAATA	0.357
ATAGTAAC	0.366
ATTAGTTG	0.334
ATAGAATC	0.254
AAGTTGAT	0.0883
AACCTATA	0.239
AAATACTC	0.227
ATACATGA	0.294
CATAGTAA	0.271
GGTAGCAA	0.241
ACTAGTCC	0.108
ACAATATA	0.298
CTAGATAA	0.302
ACGAGTTG	0.149
AACTAGAG	0.107
CCTCTTGA	-0.196
CAGTAGTC	-0.166
GTGTATTA	0.205
ATTACTAG	0.398
ATTATAGG	0.285
CATTTTAA	0.0564
AATTCTAA	0.252
